From PubChem BioAssay (NCI)
Compounds without any hit were thinned out: in the full panel of roughly 79,000, 15% have a hit. Calls of active or inactive are those of the source. Rule as the data show it: active = growth inhibition above about 70%; inactive = the rest. *1 amine or outer side, *2 acyl side, *3 side chain or, on linkers, in order; H or OH if unused. Where a SMILES comes first, the peptide text is derived from it. Bridges are numbered along the chain shown (N, C = ends). [ ]: non-standard residue; d: D form. The star is where a group is joined. Fmoc = O=C(OCC1c2ccccc2-c2ccccc21)*; X9 = O=C(C(CCCCNO[*:3])N[*:1])[*:2]

Assays:
[1] = NCI Yeast Anticancer Drug Screen. Data for the rad50 strain (AID 155);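 also: 0% = growth of vehicle-only cultures of the same strain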; conditions: S. cerevisiae rad50 strain growth inhibition; at 50.0 µM; hits give high values
In short: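 Inhibition values express reduced yeast growth in compound-treated cultures relative to vehicle-treated controls.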

[2] = NCI Yeast Anticancer Drug Screen. Data for the mec2-1 strain (AID 157); conditions: S. cerevisiae mec2-1 strain, at 50.0 µM, hits give high values
In short: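 Each compound was tested on mec2-1 yeast, a strain altered in DNA damage repair or cell cycle control. Growth inhibition is reported relative to vehicle.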

[3] = NCI Yeast Anticancer Drug Screen. Data for the sgs1 mgt1 strain (AID 161);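 also: 0% = growth of cultures given vehicle only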; conditions: S. cerevisiae sgs1 mgt1 strain, at 50.0 µM, hits give high values
In short: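 Read-out: growth inhibition vs vehicle controls. Cells: mutant yeast strain deficient in DNA damage repair.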

[4] = NCI Yeast Anticancer Drug Screen. Data for the cln2 rad14 strain (AID 165);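 also: 0% = growth equal to vehicle treated cultures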; conditions: S. cerevisiae cln2 rad14 strain, at 50.0 µM, hits give high values
In short: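 Test compounds were added to cln2 rad14 yeast cultures; inhibition of growth was then determined by comparison with vehicle treatment.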

[5] = NCI Yeast Anticancer Drug Screen. Data for the bub3 strain (AID 167); conditions: S. cerevisiae bub3 mutant strain, at 50.0 µM, hits give high values
In short: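 Steps: expose the mutant yeast strain to compound; grow alongside vehicle-treated cultures; measure growth; express inhibition against the vehicle cultures.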

[6] = NCI Yeast Anticancer Drug Screen. Data for the mlh1 rad18 strain (AID 175); conditions: S. cerevisiae mlh1 rad18 strain growth inhibition; at 50.0 µM; hits give high values
In short: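 Inhibition values reflect reduced growth of mutant yeast versus vehicle-treated controls following compound exposure; the mutations affect DNA damage repair.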

Measured: growth inhibition

CC(O)C(=O)NN (stereo not given)
inactive: [1] 0.75% | [2] -17.7% | [3] -4.95% | [4] -13.6% | [5] -4.65% | [6] 9.4%

CC1=NN(C(=O)CC(=O)Nc2ccc(C(=O)O)cc2)C(=O)C1N=Nc1ccccc1C(=O)O (stereo not given)
inactive: [1] 18.1% | [2] 18% | [3] 6.25% | [4] -6.5% | [5] -1.9% | [6] 25.7%

CCOC(=O)/C(C#N)=C/c1ccc(C)o1
inactive: [1] 19.1% | [2] 3.1% | [3] 27.4% | [4] 33% | [5] 31.1% | [6] 35%

CCCC1CN2CCc3cc(OC)c(OC)cc3C2CC1=O (stereo not given)
inactive: [1] 4.6% | [2] 23.6% | [3] 41.1% | [4] 12.4% | [5] 41.1% | [6] 39.8%

CC(=O)Oc1cccn2c(C(=O)C(=O)c3ccc4c(OC(C)=O)cccn34)ccc12
inactive: [1] 5.15% | [2] 1.8% | [3] -12.9% | [4] -0.55% | [5] -4.85% | [6] 14.7%

COc1ccc(C(=O)/C=C/c2ccccc2)c(O)c1OC
inactive: [1] -7.45% | [2] -1.85% | [3] 8.1% | [4] -0.95% | [5] 9.95% | [6] -7.1%

CC1CCCN(C(=O)Nc2ccc([N+](=O)[O-])cc2)C1 (stereo not given)
inactive: [1] 41.1% | [2] 31.3% | [3] 61.9% | [4] 25.8% | [5] 59.4% | [6] 43.8%

Cc1cc(C)c(N(C)C(=O)CCC(=O)O)c(Br)c1
inactive: [1] 3.1% | [2] -3.05% | [3] -13.2% | [4] 0.05% | [5] 9% | [6] -6.45%

COc1ccc(C2C3=C(COC3=O)OC(C)(C)Oc3cc4c(cc32)OCO4)cc1 (stereo not given)
inactive: [1] -3% | [2] 0.85% | [3] 13.7% | [4] 6.5% | [5] 36.1% | [6] -19.9%

CC(C)NC(=O)OCc1c(COC(=O)NC(C)C)c(S(=O)(=O)c2ccccc2)n2c1CCC2
inactive: [1] 11.5% | [2] 1.5% | [3] -20.6% | [4] 4.7% | [5] 1.35% | [6] 25.6%

Nc1cnc2c(c1)c(=O)nc1n2CCS1
inactive: [1] -0.45% | [2] 9.65% | [3] 6.6% | [4] 5.3% | [5] 0.5% | [6] -27.1%

Cc1ccccc1NCc1ccccc1
inactive: [1] 25.8% | [2] -3.2% | [3] 15.3% | [4] -29.8% | [5] 0.35% | [6] 23.1%

O=C(CO)CC(=O)CCC(=O)Nc1cccc([N+](=O)[O-])c1
inactive: [1] -4.7% | [2] 21.5% | [3] 0% | [4] 42.8% | [5] -12.3% | [6] -4.35%

CC(=O)OC1C(O[C@H]2CC[C@]34O[C@]35CC[C@]3(C)C(C6(C)CC[C@@H](C(C)(C)O)O6)[C@@H](O)CC3(C)[C@@H]5CC(OC3OC(CO)C(O)C(O)C3O)C4C2(C)C)OCC(O)C1O (stereo not given in full)
inactive: [1] -8.4% | [2] -21.6% | [3] 2.7% | [4] 1.85% | [5] 0.7% | [6] 6.35%

Cc1cnc2c(C)ccc([N+](=O)[O-])c2c1NCCCN(C)C
inactive: [1] 34.2% | [2] 13.8% | [3] 12.7% | [4] 2.45% | [5] 16.9% | [6] 52%

O=C(CNC(=O)OCc1ccccc1)NCCNCCNC(=O)CNC(=O)OCc1ccccc1
inactive: [1] -26.9% | [2] 6.7% | [3] -5.65% | [4] 36.2% | [5] 8.45% | [6] -0.4%

COC(C(=O)C(O)C(C)O)C1CC2C=C3C=C(OC4CC(OC5CC(O)C(OC)C(C)O5)C(OC(C)=O)C(C)O4)C(C)C(=O)C3=C(O)C2=C(O)C1OC1CC(OC2CC(OC3CC(C)(O)C(OC(=O)C(C)C)C(C)O3)C(O)C(C)O2)C(O)C(C)O1 (stereo not given)
inactive: [1] 51% | [2] 50.7% | [3] 38.5% | [5] 26.4% | [6] 45.8%
active: [4] 81.9%

CCC(C(=O)O)(C(C)C)C(C)C
inactive: [1] 5.8% | [2] 30.9% | [3] 12.9% | [4] 12.4% | [5] -0.05% | [6] 8.1%

CC(=O)Nc1ccc(Cc2ccc(Cl)cc2)cc1
inactive: [1] 5.6% | [2] 0.7% | [3] 5.7% | [4] 10.8% | [5] -9.8% | [6] -2.6%

COC(=O)c1c(C(=O)Nc2ccc(Cl)cc2)c(C)n(NC(N)=O)c1C
inactive: [1] -6.45% | [2] 8.8% | [3] 6.9% | [4] -45.5% | [5] 1.15% | [6] 3.95%

COc1c(CO)cc(C)cc1CO
inactive: [1] 4.15% | [2] -0.5% | [3] -6.95% | [4] 3.05% | [5] -0.7% | [6] 0.5%

CCOC(=S)SCc1cc(C(C)(C)C)c(O)c(C(C)(C)C)c1
inactive: [1] 2.7% | [2] 14.4% | [3] 20.2% | [4] -20.2% | [5] 1.15% | [6] 1.8%

CC1(O)OC(=O)c2ccc3ccccc3c21 (stereo not given)
inactive: [1] -11.4% | [2] -19.9% | [3] -9.35% | [4] 14.9% | [5] -20.8% | [6] 11%

O=C(NCc1ccccc1)Nc1cccc2c(NC(=O)NCc3ccccc3)cccc12
inactive: [1] -32.3% | [2] -31.2% | [3] -26.9% | [4] -8.15% | [5] -27.5% | [6] -7.95%

Nc1ccc(C(=O)Oc2ccc(OC(=O)c3ccccc3)cc2)cc1
inactive: [1] 9.7% | [2] 20.1% | [3] 18.9% | [4] -6.8% | [5] 0.4% | [6] 13.9%

NC(=O)CNC(=O)C1CCCN1C(=O)C1CCCCNOC(=O)CCC(NC(=O)OCC2c3ccccc3-c3ccccc32)C(=O)NC(Cc2c[nH]c3ccccc23)C(=O)N1 (stereo not given) (Fmoc-EW[X9]PG-NH2; ester 1-3; configuration not given here)
inactive: [1] -16.5% | [2] -14.7% | [3] -22.2% | [4] 18.4% | [5] 4.1% | [6] -6.35%

C[n+]1ccccc1/C=C/c1ccc2c(c1)OCO2
inactive: [1] 18.3% | [2] 5.9% | [3] 22.5% | [4] -0.45% | [5] 29.9% | [6] 6.6%

CN(/N=C/c1ccccn1)C1=NCCN1
inactive: [1] -23.9% | [2] -29.4% | [3] -31.2% | [4] 2.75% | [5] 6.55% | [6] -21.4%

OCc1cc2ccc3ccccc3c2[nH]1
inactive: [1] 25.3% | [2] 24.9% | [3] 47.9% | [4] 2.65% | [5] 25.5% | [6] 25.6%

Cc1nc(-n2nc(-c3ccccc3)cc2-c2ccccc2)sc1C(/C=C/c1ccc([N+](=O)[O-])cc1)=N/NC(=O)c1ccncc1
inactive: [1] 47.4% | [2] 36.7% | [3] 17.9% | [4] -24.7% | [5] 46.1% | [6] 58.5%

NNC(=O)c1c[nH]c2ccccc2c1=O
inactive: [1] 3.7% | [2] 13.1% | [3] 0.85% | [4] -20.6% | [5] 5.1% | [6] 5.4%

CC(=O)OC1C=CC2Oc3ccc(C)cc3C1(C)O2 (stereo not given)
inactive: [1] 12.8% | [2] -4.05% | [3] 14.4% | [4] 28.2% | [5] 23.6% | [6] 34.9%

O=C1c2cccc3cc([N+](=O)[O-])cc(c23)C(=O)N1CC1CCCO1 (stereo not given)
active: [1] 75.3%
inactive: [2] 15.8% | [3] 30.6% | [4] 18.1% | [5] 26.1% | [6] 3.15%

C1CC2(CC3(C1)SCCS3)SCCS2
inactive: [1] -0.3% | [2] 7.2% | [3] -0.85% | [4] -12.3% | [5] 1.55% | [6] 0.05%

C/C=C/CNc1ccc(C)cc1
inactive: [1] 30.5% | [2] 20.9% | [3] 25.7% | [4] 28.4% | [5] 2.2% | [6] 22.8%

O=[N+]([O-])/C=C/c1cn(CCCCCn2cc(/C=C/[N+](=O)[O-])c3ccccc32)c2ccccc12
inactive: [1] -5.65% | [2] -8.65% | [3] -2.45% | [4] -7.65% | [5] 8.35% | [6] -9.8%

COC(=O)/C=C(/C(=O)OC)N(O)C(=O)CN1C(=O)c2ccccc2C1=O
inactive: [1] -16% | [2] -15.9% | [3] -18.7% | [4] -17.3% | [5] -5.85% | [6] -23.2%

NC(=S)c1ccncc1
inactive: [1] 6.5% | [2] 8.15% | [3] 13% | [4] 12.7% | [5] 5% | [6] -27.4%

O=C1OC2=C(CCCCC2)C(N2CCCCC2)C12SCCCS2 (stereo not given)
inactive: [1] -7.9% | [2] -6.2% | [3] -5.2% | [4] -17.3% | [5] -3.25% | [6] -14.9%

C=CCC(OC(=O)CC)c1ccc2c(c1)OCO2 (stereo not given)
inactive: [1] 7.3% | [2] -11.6% | [3] 5% | [4] 4.05% | [5] 9.3% | [6] -11.9%
